# Laboratory results reported in PubChem BioAssay (EPA / NIEHS).
# Where “and” joins values, the source holds several entries; their conditions need not be identical. Identical values can stand only once. Results filed as inconclusive are left out. More than one record can exist for a structure, and the calls need not agree. Calls of active or inactive are those of the source. The calls were made as follows: active = hit-call score of the fitted dose curve at least 0.9, where 1 is the maximum; inconclusive = response in the unintended direction; inactive = score below 0.9.
# Molecular target: Bile acid receptor (Homo sapiens) (UniProt Q96RI1)
# Assay: NVS_NR_hFXR_Antagonist: NovaScreen (NVS) Nuclear Receptor Binding Assay for human Farnesoid X Receptor Antagonism (FXR) (AID 2283350)
# In short: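 Antagonist-format time-resolved FRET binding assay with extracted human receptor protein, read 1 hour after compound addition. Compounds first screened at 25 uM in duplicate, then actives tested in concentration series, with loss of signal relative to DMSO.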
# Chain of Bile acid receptor (Homo sapiens) (Q96RI1 whole entry, looked up): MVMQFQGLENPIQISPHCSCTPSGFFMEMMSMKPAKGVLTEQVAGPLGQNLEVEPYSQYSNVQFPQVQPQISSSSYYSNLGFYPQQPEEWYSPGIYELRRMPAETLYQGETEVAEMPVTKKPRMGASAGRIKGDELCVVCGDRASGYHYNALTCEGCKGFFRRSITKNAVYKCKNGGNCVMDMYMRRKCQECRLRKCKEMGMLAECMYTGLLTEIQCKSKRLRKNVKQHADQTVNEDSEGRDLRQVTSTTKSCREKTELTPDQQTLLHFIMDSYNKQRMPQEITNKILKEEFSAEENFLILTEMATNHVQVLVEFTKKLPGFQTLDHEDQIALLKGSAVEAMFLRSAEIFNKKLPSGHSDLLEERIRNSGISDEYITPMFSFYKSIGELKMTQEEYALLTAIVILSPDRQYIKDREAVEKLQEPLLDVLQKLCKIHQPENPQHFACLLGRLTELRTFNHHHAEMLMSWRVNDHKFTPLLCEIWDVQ
Compound,outcome,AC50
Cc1cc(F)ccc1-c1cc(N2CC[C@@H](O)[C@H]2CO)ncc1N(C)C(=O)C(C)(C)c1cc(C(F)(F)F)cc(C(F)(F)F)c1,inactive,
CC(=O)N1CCN(c2ccc(OC[C@H]3CO[C@](Cn4ccnc4)(c4ccc(Cl)cc4Cl)O3)cc2)CC1,,20.2 µM (active)
CCN(CC)C(=O)c1cc(S(=O)(=O)Cc2ccccc2)c(N2CCC(c3ccccc3)CC2)cc1N(CC)CCN(C)C,,10.1 µM (active)
CN1C(=O)N(c2ccccc2Br)Cc2cnc(Nc3ccc4c(c3)OCC(CO)O4)nc21 (stereo not given),,0.0374 µM (active)

# Molecular target: Estrogen receptor (Homo sapiens) (UniProt P03372)
# Assay: OT_ER_ERaERa_0480: Odyssey Thera (OT) 8-hour HEK293T Protein-Complementation Assay for Estrogen Receptor-alpha/-alpha Homodimer (AID 2283351);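 also: rise in fluorescence from reassembled reporter fragments on ERα LBD homodimer in nucleus or whole cell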
# In short: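 Measures ERα LBD (aa 310-547) homodimer complementation in stably transfected HEK293T at 8 h post-dose, with fluorescence intensity quantified on a laser scanning cytometer relative to DMSO controls.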
# Chain of Estrogen receptor (Homo sapiens) (P03372 whole entry, looked up, the tested form may be a part): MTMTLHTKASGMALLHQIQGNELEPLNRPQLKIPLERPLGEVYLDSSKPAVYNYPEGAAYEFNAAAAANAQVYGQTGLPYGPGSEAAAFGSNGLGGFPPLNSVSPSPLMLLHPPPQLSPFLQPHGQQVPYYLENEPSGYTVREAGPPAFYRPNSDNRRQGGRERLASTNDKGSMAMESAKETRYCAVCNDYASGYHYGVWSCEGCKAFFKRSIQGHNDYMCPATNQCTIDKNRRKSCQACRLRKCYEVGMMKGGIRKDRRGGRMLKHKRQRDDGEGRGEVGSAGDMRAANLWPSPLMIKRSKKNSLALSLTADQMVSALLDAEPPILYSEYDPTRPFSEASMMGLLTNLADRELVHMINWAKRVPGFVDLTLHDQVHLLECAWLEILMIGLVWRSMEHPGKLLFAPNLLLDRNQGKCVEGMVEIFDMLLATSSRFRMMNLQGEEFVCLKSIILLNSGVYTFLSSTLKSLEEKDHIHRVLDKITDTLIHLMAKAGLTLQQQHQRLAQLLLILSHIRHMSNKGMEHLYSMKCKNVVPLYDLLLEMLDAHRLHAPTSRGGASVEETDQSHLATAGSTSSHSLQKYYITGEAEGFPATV
Compound,outcome,AC50
CCCCCCCCN(C)CCCCCCCC,inactive,
CC(C)(C)c1csc(-c2cc3cc(OCc4ccccc4CC(=O)O)ccc3o2)n1,inactive,
COc1cc(C(=O)NC2CCN(C)CC2)ccc1Nc1ncc2c(n1)N(C1CCCC1)CC(F)(F)C(=O)N2C,inactive,
Cc1cc(F)ccc1-c1cc(N2CC[C@@H](O)[C@H]2CO)ncc1N(C)C(=O)C(C)(C)c1cc(C(F)(F)F)cc(C(F)(F)F)c1,inactive,
CC(=O)N1CCN(c2ccc(OC[C@H]3CO[C@](Cn4ccnc4)(c4ccc(Cl)cc4Cl)O3)cc2)CC1,inactive,
Cc1c2ccccc2c(C)c2c1ccc1ccccc12,inactive,
COc1ccc2cc(S(=O)(=O)N[C@H](CC(=O)N[C@H](Cc3ccc(CN4[C@H](C)CCC[C@@H]4C)cc3)C(=O)N(C)C(C)C)c3ccc4c(c3)OCO4)ccc2c1,inactive,
CN(C)c1ccc(C(=C2C=CC(=[N+](C)C)C=C2)c2ccc(N(C)C)cc2)cc1,inactive,
Clc1cc(Cl)c2c(c1)N=C1CCCCCN1C2,inactive,
NCc1cccc(C2CCN(C(=O)c3ccc(C#Cc4ccccc4F)o3)CC2)c1,inactive,
CCN(CC)C(=O)c1cc(S(=O)(=O)Cc2ccccc2)c(N2CCC(c3ccccc3)CC2)cc1N(CC)CCN(C)C,inactive,
Cc1occc1C(=O)Nc1ccc(C(=O)N2CCC(F)(F)/C(=C\C(=O)N3CCC(N4CCCCC4)CC3)c3ccccc32)cc1,,27.7 µM (active)
CN1C(=O)N(c2ccccc2Br)Cc2cnc(Nc3ccc4c(c3)OCC(CO)O4)nc21 (stereo not given),inactive,
COc1cccc([C@H](O)C2CCN(CCc3ccc(F)cc3)CC2)c1OC,inactive,
O=C1c2ccccc2C(=O)N1CCc1noc(-c2ccc(CN3CCCCCC3)s2)n1,inactive,
CC1=CC(=O)/C(=C(/C)O)C(=O)O1,inactive,
CCOC(=O)O[C@H](C)OC(=O)c1ccc2c(c1)cc(C(=O)NC1CCN(C(C)C)CC1)n2Cc1cc(-c2ccc(Cl)s2)on1,inactive,
Cc1ccc2oc(CN(Cc3ccccc3)C(=O)Nc3c(F)cc(F)cc3F)c(-c3ccc(Cl)cc3)c2c1,inactive,
CCCCCCCCOC(=O)c1cc(O)c(O)c(O)c1,,12.1 µM (active)
Cc1oc2c(NC(=O)c3c(Cl)cccc3Cl)cccc2c1C(C)(C)O,inactive,
c1ccc(C[n+]2cccc3ccccc32)cc1,inactive,
CC(C)(C)c1cc(/C=C2\SC(N)=NC2=O)cc(C(C)(C)C)c1O,inactive,
CN(C[C@@H](CC[N+]12CCC(C3CCCCC3)(CC1)CC2)c1ccc(Cl)c(Cl)c1)C(=O)c1cc(C(F)(F)F)cc(C(F)(F)F)c1,inactive,
CCCCCc1ccc(N)cc1,inactive,67 µM (active) and 67.6 µM (active)
CCN(Cc1cccnc1)C(=O)c1cccc(Cl)c1[C@]1(C)C(=O)N(Cc2ccc(OC)cc2OC)c2ccc(Cl)cc21,inactive,

# Molecular target: Estrogen receptor (Homo sapiens) + Estrogen receptor beta (Homo sapiens) (UniProt P03372+Q92731)
# Assay: OT_ER_ERaERb_0480: Odyssey Thera (OT) 8-hour HEK293T Protein-Complementation Assay for Estrogen Receptor-alpha/-beta Heterodimer (AID 2283352)
# In short: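 Fluorescence intensity readout from a protein-fragment complementation reporter in HEK293T; ER-alpha/ER-beta LBD heterodimer. Dosing 8 h. Gain-of-signal fit relative to DMSO negative control; laser scanning cytometry of whole-well cell population.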
# Chain of Estrogen receptor (Homo sapiens) + Estrogen receptor beta (Homo sapiens) (P03372 whole entry, looked up): as the sequence (P03372 whole entry, looked up, the tested form may be a part) above
# Chain of Estrogen receptor (Homo sapiens) + Estrogen receptor beta (Homo sapiens) (Q92731 whole entry, looked up): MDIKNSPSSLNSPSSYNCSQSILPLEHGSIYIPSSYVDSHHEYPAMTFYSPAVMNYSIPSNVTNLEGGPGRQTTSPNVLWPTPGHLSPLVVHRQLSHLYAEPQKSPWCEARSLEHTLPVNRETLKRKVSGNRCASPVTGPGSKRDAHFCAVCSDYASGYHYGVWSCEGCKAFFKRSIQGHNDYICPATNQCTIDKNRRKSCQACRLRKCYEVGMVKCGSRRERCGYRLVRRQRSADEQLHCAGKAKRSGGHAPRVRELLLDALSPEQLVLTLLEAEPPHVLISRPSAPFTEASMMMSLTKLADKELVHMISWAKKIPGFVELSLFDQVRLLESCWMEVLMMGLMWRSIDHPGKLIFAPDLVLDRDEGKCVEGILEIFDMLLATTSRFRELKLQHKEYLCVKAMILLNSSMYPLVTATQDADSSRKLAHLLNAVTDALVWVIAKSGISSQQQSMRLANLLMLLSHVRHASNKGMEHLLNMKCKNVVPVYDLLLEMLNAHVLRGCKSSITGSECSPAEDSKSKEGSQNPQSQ
Compound,outcome,AC50
CC(C)(C)c1csc(-c2cc3cc(OCc4ccccc4CC(=O)O)ccc3o2)n1,inactive,
COc1cc(C(=O)NC2CCN(C)CC2)ccc1Nc1ncc2c(n1)N(C1CCCC1)CC(F)(F)C(=O)N2C,inactive,
Cc1cc(F)ccc1-c1cc(N2CC[C@@H](O)[C@H]2CO)ncc1N(C)C(=O)C(C)(C)c1cc(C(F)(F)F)cc(C(F)(F)F)c1,inactive,
CC(=O)N1CCN(c2ccc(OC[C@H]3CO[C@](Cn4ccnc4)(c4ccc(Cl)cc4Cl)O3)cc2)CC1,inactive,
Cc1c2ccccc2c(C)c2c1ccc1ccccc12,inactive,
Cc1occc1C(=O)Nc1ccc(C(=O)N2CCC(F)(F)/C(=C\C(=O)N3CCC(N4CCCCC4)CC3)c3ccccc32)cc1,,26.9 µM (active)
CN1C(=O)N(c2ccccc2Br)Cc2cnc(Nc3ccc4c(c3)OCC(CO)O4)nc21 (stereo not given),inactive,
COc1cccc([C@H](O)C2CCN(CCc3ccc(F)cc3)CC2)c1OC,inactive,
CC1=CC(=O)/C(=C(/C)O)C(=O)O1,inactive,
Cc1ccc2oc(CN(Cc3ccccc3)C(=O)Nc3c(F)cc(F)cc3F)c(-c3ccc(Cl)cc3)c2c1,inactive,
CCCCCCCCOC(=O)c1cc(O)c(O)c(O)c1,,11.9 µM (active)
c1ccc(C[n+]2cccc3ccccc32)cc1,inactive,
CCCCCc1ccc(N)cc1,inactive,46.8 µM (active) and 40 µM (active) and 53.9 µM (active)
CCN(Cc1cccnc1)C(=O)c1cccc(Cl)c1[C@]1(C)C(=O)N(Cc2ccc(OC)cc2OC)c2ccc(Cl)cc21,inactive,
